Shown are actives, neighbours in structure and some others; about 28% of the full set was active somewhere.
CYP2C19 inhib: human CYP2C19 inhibition; P33261; CYP2C19 Supersomes, luciferin-H EGE luminescence, 30 min; inhibition, % at 5 µM; actives 21% (n = 96,000); AID 778;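 active means CYP2C19 inhibition above a set limit at 5 µM in the primary screen, cut at about 50% in these data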
CYP2C19 activ: increases human CYP2C19 enzyme activity; activation factor at 5 µM; 96,000 tested, under 10 active; AID 1025; recombinant CYP2C19, luciferin-H EGE luminescence; stronger effect = higher value; 0 = fully inhibited enzyme, 1 = untreated enzyme; P33261;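 active means activation factor of at least 2 at 5 µM in the primary screen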
CYP2C9 activ: CYP2C9 (human) activation. AID 1024. actives 1.4% (n = 96,000). recombinant CYP2C9, luciferin-H conversion, luminescence; stronger effect = higher value; factor 1 = untreated enzyme, 0 = blocked. activation factor at 5 µM. P11712;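 active means activation factor of 2 or more for CYP2C9 at a 5 µM dose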
CYP2C9 inhib: blocks human cytochrome P450 2C9 | P11712 | CYP2C9 Supersomes, luciferin-H conversion, luminescence | inhibition, % at 5 µM | actives 20% (n = 96,000) | AID 777;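 active means blocking of liver enzyme CYP2C9 beyond about 50% at 5 µM, limit read from the data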
D1 mod: allosteric modulators of human D1 dopamine receptor. AID 641. B-score at 10 µM. actives 5.9% (n = 58,000). HEK293 D1, CRE-luciferase, dopamine EC30 potentiation; actives deviate in either direction. P21728;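 active means luminescence count or its row- and column-corrected plate score outside the 99.7% band of the plate's sample wells, on either side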
DAT uptake mod: human DAT dopamine uptake with cocaine, either direction; Q01959; LLC-PK1 hDAT cells, [14C]-dopamine uptake with cocaine IC80; actives deviate in either direction; B-score at 10 µM; actives 1.3% (n = 110,000);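 active means Z score or B-score, a plate-position-corrected score, falls beyond the plate's 99.7% confidence bounds, in either direction; inactive means both scores lie inside the 99.7% bounds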
Target sequence (Q01959 whole entry, looked up): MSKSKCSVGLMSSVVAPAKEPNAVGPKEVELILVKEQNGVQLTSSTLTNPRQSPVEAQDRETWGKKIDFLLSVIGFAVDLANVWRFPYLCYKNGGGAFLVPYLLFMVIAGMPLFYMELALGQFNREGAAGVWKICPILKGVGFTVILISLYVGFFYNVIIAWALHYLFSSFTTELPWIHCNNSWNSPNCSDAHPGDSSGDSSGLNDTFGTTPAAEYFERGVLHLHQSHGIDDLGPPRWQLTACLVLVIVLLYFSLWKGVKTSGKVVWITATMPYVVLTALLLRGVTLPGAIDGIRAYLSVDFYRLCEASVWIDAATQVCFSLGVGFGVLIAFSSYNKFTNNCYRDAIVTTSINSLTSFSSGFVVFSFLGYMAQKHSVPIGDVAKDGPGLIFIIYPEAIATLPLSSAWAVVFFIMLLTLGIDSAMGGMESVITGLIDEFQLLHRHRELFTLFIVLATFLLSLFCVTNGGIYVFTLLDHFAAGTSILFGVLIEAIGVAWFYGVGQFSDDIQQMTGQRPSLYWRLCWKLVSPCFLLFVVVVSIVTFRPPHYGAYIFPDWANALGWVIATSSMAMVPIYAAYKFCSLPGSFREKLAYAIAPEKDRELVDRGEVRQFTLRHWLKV
Of the large screens only hits and unclear results are named; the others gave an inactive call.

COC(=O)c1ccc(NC(=O)c2ccc3c(c2)OCO3)cc1	none
COc1cccc(-c2nn(C)c3sc(C(=O)NCc4ccc5c(c4)OCO5)cc23)c1	CYP2C19 inhib 76, CYP2C9 inhib 87
Cc1ccc(-n2ncc(C#N)c2/N=C/N2CCN(C)CC2)cc1	none
COc1ccc(Cl)cc1NC(=O)CSc1nnc(Cc2cccn2C)n1-c1ccc(F)cc1	none
O=C(Nc1cccc(-c2cn3ccccc3n2)c1)c1cnccn1	none (no result: CYP2C19 inhib, CYP2C19 activ, CYP2C9 activ, CYP2C9 inhib)
CS(=O)(=O)N1CCC(C(=O)NCc2ccncc2)CC1	CYP2C9 inhib 59
Cn1c(=O)c2c(nc(NCc3ccc4c(c3)OCO4)n2Cc2ccccc2)n(C)c1=O	CYP2C19 inhib 56, CYP2C9 inhib 65 (no result: D1 mod)
Cc1csc(SCC(=O)Nc2cccc3nsnc23)n1	CYP2C19 inhib 55.3, CYP2C9 inhib 76.6
CCCC(C(=O)O)N1C(=O)/C(=C2\C(=O)N(C)c3ccccc32)SC1=S (stereo not drawn)	CYP2C9 inhib 68 (no result: D1 mod, DAT uptake mod)
CCN(CCCNC(=O)C1CCN(S(=O)(=O)N2CCC3(CC2)OCCO3)CC1)c1ccccc1	CYP2C19 inhib 53
O=C(CN1CCC(n2nnc3cc(C(F)(F)F)ccc32)CC1)Nc1ccc2c(c1)OCCO2	CYP2C19 inhib 82, CYP2C9 inhib 87
CCN(CC)c1ccc(CN2CCCCCC2)cc1	none (no result: D1 mod)
CSc1nc(C)c(CCOC(=O)c2cccc(C)c2)c(=O)[nH]1	none (no result: D1 mod)
Cc1nc2sc(C(c3cccc(F)c3)N3CCCC(C)C3)c(O)n2n1 (stereo not drawn)	none
CCOC(=O)/C(C(C)=O)=C1/OC(=O)c2ccccc21	none (no result: D1 mod)
CCOC(=O)C1=C(c2ccccc2)NC(=O)NC1c1ccc(N(C)C)cc1 (stereo not drawn)	CYP2C19 inhib 79.5
Cc1cc(C)cc(OCC(=O)Nc2ccc(F)cc2)c1	CYP2C19 inhib 59.4 (no result: D1 mod)
CCS(=O)(=O)N1CCN(c2ccc([N+](=O)[O-])c(NC(C)c3ccccc3)c2)CC1 (stereo not drawn)	CYP2C19 inhib 51.2, CYP2C9 inhib 65.6 (no result: D1 mod)
CCOC(=O)N1CC=C2C(C#N)=C(N)C(C#N)(C#N)[C@H](c3ccc(OC(C)C)c(OCC)c3)[C@H]2C1	CYP2C9 inhib 74
Cc1ccc(C2CC(c3ccccc3)=NN2C(=S)Nc2ccccc2)o1 (stereo not drawn)	CYP2C9 inhib 56 (no result: D1 mod)
O=S(=O)(Nc1nc2ccc(S(=O)(=O)N3CCCCC3)cc2s1)c1ccccc1	CYP2C9 inhib 99.3 (no result: D1 mod)
CCOC(=O)c1cnc2ccc(C(=O)OC)cc2c1Nc1ccc2c(c1)OCCO2	CYP2C9 inhib 53.8 (no result: D1 mod)
O=C(CN1CCCN(S(=O)(=O)c2ccc(F)cc2)CC1)Nc1ccccc1Br	DAT uptake mod 3.2 (no result: CYP2C19 inhib, CYP2C19 activ, CYP2C9 activ, CYP2C9 inhib)
CCCn1c2ccccc2c2nnc(SCC(=O)Nc3nnc(CC(=O)OCC)s3)nc21	CYP2C19 inhib 94.6, CYP2C9 inhib 98.4 (no result: D1 mod, DAT uptake mod)
Cn1c(=O)n(Cc2ccccc2)c(=O)c2c1nc1n2CCCN1Cc1ccccc1	none
NC(=O)NC(Cc1ccccc1)C(=O)NCC1(N2CCCCC2)CCCCC1 (stereo not drawn)	none
COc1ccc(S(=O)(=O)N(C)CC(=O)N2CCC(C(N)=O)CC2)cc1Cl	CYP2C9 activ 2
COc1ccccc1Oc1cc(C#N)c(C#N)cc1-n1nnc2ccccc21	none (no result: DAT uptake mod)
CCS(=O)(=O)N1CCN(c2ccc([N+](=O)[O-])c(N3CCOCC3)c2)CC1	none (no result: CYP2C19 inhib, CYP2C19 activ, CYP2C9 activ, CYP2C9 inhib, D1 mod)
CCc1ccc2[nH]c(=O)c(C(c3nnnn3Cc3ccco3)N3CCC(C)CC3)cc2c1 (stereo not drawn)	CYP2C19 inhib 60 (no result: D1 mod)
CC(=O)N1CCN(c2ccc(NC(=O)c3ccccc3Br)cc2Cl)CC1	none (no result: CYP2C19 inhib, CYP2C19 activ, CYP2C9 activ, CYP2C9 inhib)
CSC1=C(C#N)C(c2ccc(Cl)cc2)C2=C(CC(C)(C)CC2=O)N1 (stereo not drawn)	CYP2C9 inhib 65.4 (no result: D1 mod)
COCCNC(=O)CSc1nc(-c2ccccc2)c(-c2ccccc2)o1	CYP2C19 inhib 81.6, CYP2C9 inhib 70.7 (no result: D1 mod)
CCCn1c(NCc2cccc(OC)c2OC)nc2ccccc21	none
NC(=O)c1ccsc1NC(=O)C1CCCCC1	CYP2C19 inhib 62.7
Cc1onc(-c2ccccc2)c1C(=O)Nc1cc(C(F)(F)F)ccc1N1CCOCC1	CYP2C19 inhib 64.6, CYP2C9 inhib 55.8
CCOC(=O)COc1nc(Nc2ccccc2C)nc(N(C)C)n1	none
O=C(O)CSc1nnc(-c2ccncc2)n1Cc1ccccc1	none (no result: D1 mod)
CCc1nc(NCCCCCO)c2nnn(Cc3ccccc3F)c2n1	CYP2C9 inhib 56.4 (no result: D1 mod)
N#Cc1ccc(COc2ccc(CCO)cc2-n2nc3ccccc3n2)cc1	CYP2C19 inhib 53, CYP2C9 inhib 89
O=S(=O)(Nc1ccc(-c2csc(-c3ccccc3)n2)cc1)c1ccc(F)cc1	CYP2C9 inhib 97.2 (no result: D1 mod)
Clc1cccc(CSc2nnc([C@@H]3CCCN3)o2)c1	CYP2C19 inhib 94
CCOC(=O)C1CCN(C(=O)CN(C)S(=O)(=O)c2cc(C)ccc2OC)CC1	CYP2C9 inhib 54.2
CCOC(=O)Cn1cc(C(=O)C2CC2)c2ccccc21	none
CC(=O)c1c(C)[nH]c(C(=O)Nc2ccc(C)cn2)c1C	none
CCC[C@@H]1CCCO[C@@](C(=O)NCc2cc(C)n(C)n2)(C(F)(F)F)C1	none (no result: CYP2C19 inhib, CYP2C19 activ, CYP2C9 activ, CYP2C9 inhib, D1 mod)
Cc1ccc(Nc2nc(C(=O)NCc3ccco3)cs2)cc1	CYP2C19 inhib 86.2, CYP2C9 inhib 91.0
O=c1oc2ccccc2c(Nc2ccc(O)cc2)c1[N+](=O)[O-]	none (no result: D1 mod)
CCOC(=O)C1=C(c2ccccc2)N(C)C(=O)NC1c1ccc(OC(F)F)c(OC)c1 (stereo not drawn)	CYP2C19 inhib 69, CYP2C9 inhib 83
Cc1ccc(S(=O)(=O)Cc2cccc(C(=O)N3CCOCC3)c2)cc1	none
COCCCn1c(SCC(=O)N2CCc3ccccc32)nnc1-c1ccco1	none (no result: CYP2C19 inhib, CYP2C19 activ, CYP2C9 activ, CYP2C9 inhib, D1 mod)
CC(Sc1ccccn1)C(=O)Nc1ccc(S(N)(=O)=O)cc1 (stereo not drawn)	none (no result: D1 mod)
CC1Cc2nc(SCC(=O)Nc3ccc(F)cc3F)n(C)c(=O)c2S1 (stereo not drawn)	CYP2C9 inhib 53
COCCCn1c(SCc2cc(=O)[nH]c3ccccc23)nnc1-c1ccco1	none
CCc1nnc(NC(=O)CSc2nc3ccccc3s2)s1	CYP2C9 inhib 57.5
COCCOC(=O)C1=C(C)N=C2SCCC(=O)N2C1c1ccc(OC(=O)c2ccco2)cc1 (stereo not drawn)	CYP2C19 inhib 73, CYP2C9 inhib 73
CCc1ccc(CC)c(S(=O)(=O)Nc2ccc(O)c(C(=O)O)c2)c1	CYP2C9 inhib 77
O=C(Nc1cccc(-c2csc(Nc3cccc(C(F)(F)F)c3)n2)c1)c1cc([N+](=O)[O-])cc(C(F)(F)F)c1	none (no result: CYP2C19 inhib, CYP2C19 activ, CYP2C9 activ, CYP2C9 inhib, D1 mod)

Screening data deposited in PubChem BioAssay by several laboratories.
